Source: PubChem BioAssay
ABCB6 inh MLPCN: human ABCB6 transporter inhibition. Q9NP58. K562-ABCB6 porphyrin accumulation, flow cytometry, 1 h; hits give low values. fluorescence ratio to DMSO, % at 10 µM. hit rate 0.19% among 360,000. AID 602162;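 active = fluorescence ratio to DMSO below 75%, the collection mean minus 3 SD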;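 note: signal is porphyrin accumulated inside mitochondria; 100% equals median channel fluorescence of DMSO control wells; lower ratio means ABCB6 inhibition with less porphyrin fluorescence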
PG9 binder: PG9 antibody binding by small molecule. inhibition, % at 6.7 µM. AID 624416. hit rate 0.43% among 360,000. TR-FRET gp120-PG9 antibody binding; in the data active = inhibition above about 8.5%
rCAG RNA binder: binds r(CAG) RNA repeats; r(CAG) RNA repeat, TO-PRO-1 dye displacement fluorescence; inhibition, % at 3 µM; hit rate 1.3% among 370,000; AID 651821;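 active = inhibition above the plate cutoff, the mean of all test compounds on that plate plus 3 SD, cut at about 35% in these data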;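 note: 0% = DMSO alone and 100% = 100 µM mitoxantrone as full dye displacement; higher means more dye released from RNA so lower well fluorescence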
Exocytosis inh: blocks lytic granule exocytosis | hit rate 0.66% among 360,000 | TALL-104 LAMP-1 surface exposure, flow cytometry; cells stimulated with thapsigargin and PMA | AID 651702 | inhibition, % at 10 µM;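 active = inhibition above about 55%, limit read from the data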
Exocytosis CP01: blocks lytic granule exocytosis; AID 651954; shares compounds with Exocytosis inh; hit rate 11% among 1,500; inhibition, % at 10 µM; TALL-104 cells, LAMP-1 externalization, flow cytometry; stimulated with PMA plus thapsigargin; in the data active = inhibition above about 60%;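 note: 0% = stimulated vehicle wells and 100% = unstimulated wells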
Active calls of the source: *; nt = no result given. Compounds with a hit are over-represented: about 2.5% of the library has one in this group of screens.

SMILES | ABCB6 inh MLPCN | PG9 binder | rCAG RNA binder | Exocytosis inh | Exocytosis CP01
O=C(O)c1cc([N+](=O)[O-])ccc1NCc1ccccc1 | 104 | 2 | 11 | 2 | nt
COc1cc(CN2CCCC(N3CCN(c4ccccc4C)CC3)C2)cc(Cl)c1O (configuration not stated) | 95 | -1 | -7 | 57* | -3
COc1ccc(-c2nc3ccc(C)cn3c2Cc2ccccc2C(F)(F)F)cc1OC | nt | -1 | 2 | nt | nt
O=C(Nc1cccc2nsnc12)c1ccc(-c2cccc(Cl)c2)o1 | 126 | 1 | 27 | 92* | -6
C=C1CCN(C(C)C(=O)O)S(=O)(=O)c2ccccc21 (configuration not stated) | 100 | 0 | 9 | -11 | nt
CC(C)NC(=O)N(C)C[C@H]1Oc2c(NC(=O)Nc3ccc(C(F)(F)F)cc3)cccc2C(=O)N([C@H](C)CO)C[C@@H]1C | 94 | -2 | -3 | 60* | -4
COc1ccc(/C(O)=C2/C(=O)C(=O)N(CCN(C)C)C2c2cccnc2)cc1OC (configuration not stated) | 106 | -1 | 0 | 4 | nt
CCC(C(=O)NCCCN(CC)Cc1ccccc1)n1nc(C)c2sc3ccccc3c2c1=O (configuration not stated) | 101 | 1 | -7 | 58* | -5
Cc1ccc(SC[C@H](c2ccccc2)N2CCN(CCc3ccccc3)CCC2=O)cc1 | 94 | -2 | -5 | 59* | -11
CCN(Cc1ccccc1)S(=O)(=O)c1ccc(C(=O)N(CCCN(C)C)c2nc3c(C)c(C)ccc3s2)cc1 | 95 | 1 | 3 | 60* | 33
Cc1cc(Oc2cccnc2)ccc1NC(=O)Cc1c(C)[nH]c2ccccc12 | nt | -2 | 7 | nt | nt
COCCn1c(SCC(=O)Nc2ccccc2OC)nc2c(oc3ccccc32)c1=O | 99 | -1 | 2 | 65* | 0
Cc1ccc(CNC(=O)C2CCCN2C(=O)Nc2ccc(F)cc2)cc1 (configuration not stated) | 96 | 1 | -1 | 5 | nt
COC(=O)[C@]12C[C@H](CC(=O)NCCCN3CCCC3=O)C(=O)N(Cc3ccco3)C1=C[C@H](COCc1ccccc1)O[C@@H]2C | nt | nt | 7 | nt | nt
COc1ccccc1NC(=O)CSc1nc2sc(C)c(C)c2c(=O)n1C | 100 | -3 | 1 | 60* | -14
Nc1ccc(NC(=O)NC2CCCCC2)cc1[N+](=O)[O-] | 95 | -8 | 0 | 3 | nt
O=C(Nc1nc(-c2ccccc2)cs1)c1ccc2c(=O)n3c(nc2c1)CCCCC3 | 85 | 1 | 6 | 97* | 68*
CCOC(=O)c1cnc2ccc(OCC)cc2c1N(C)Cc1ccccc1 | 83 | -2 | -2 | 102* | 79*
CCN(CC)CCn1c(=N)n(CC(=O)c2ccc(C)cc2)c2ccccc21 | 99 | -1 | -3 | 56* | -12
COCc1nnc(NC(=O)c2ccc(S(=O)(=O)N3CCCc4ccccc43)cc2)o1 | 99 | 1 | 25 | -1 | nt
CCCOC(c1ccccc1)(c1ccc(C(F)(F)F)cc1)C(Oc1nc(C)cc(C)n1)C(=O)O (configuration not stated) | 105 | 0 | 30 | -1 | nt
Cc1ccc(S(=O)(=O)N2[C@@H](c3cccc(Cl)c3)C(C(=O)O)=CC[C@H]2c2cccc(Cl)c2)cc1 | 98 | 0 | 9 | 8 | nt
Cc1cc2ccccc2n2c(SCC(=O)Nc3ccc(S(=O)(=O)N4CCCCC4)cc3)nnc12 | 77 | 2 | 4 | -8 | nt
CC(NC(=S)Nc1ccc(F)cc1)c1ccccc1 (configuration not stated) | 100 | -1 | -4 | 74* | -5
COc1cc(CNCCc2ccccc2)cc(Cl)c1OCc1ccccc1 | 94 | 0 | -2 | 99* | 7
SMILES | ABCB6 inh MLPCN | PG9 binder | rCAG RNA binder | Exocytosis inh | Exocytosis CP01
COc1ccc(S(=O)(=O)N2CCN(C(=O)CCSc3ccccc3)CC2)cc1 | 94 | 0 | 1 | 102* | -4
COc1ccc(N2C(=O)CC(Sc3n[nH]c(-c4ccccc4)n3)C2=O)cc1 (configuration not stated) | 99 | 0 | 4 | 88* | 85*
c1ccc(Nc2nc(-c3ccccc3)nc3ccccc23)cc1 | 101 | -1 | 16 | -17 | nt
CN(Cc1ccccn1)C(=O)C1CCC(=O)N(CCc2ccc(Cl)cc2)C1 (configuration not stated) | 102 | -2 | -3 | 0 | nt
O=C(NC1CCCC1)C1C(c2ccc(C(F)(F)F)cc2)=Nc2ccccc2N1C(=O)c1cc2ccccc2[nH]1 (configuration not stated) | nt | 0 | 11 | 70* | -15
O=C(CSc1nc2nn(-c3ccccc3)c(=O)c-2c2n1CCCCC2)c1ccc(O)c(O)c1 | 97 | nt | nt | -1 | nt
Cc1cc(OCCCC(=O)Nc2cccc(-n3cnnn3)c2)ccc1Cl | 98 | 0 | 8 | 66* | -12
O=C1CC2(CCCCCC2)Oc2ccccc21 | 92 | -2 | 2 | 63* | -14
